Measured values from PubChem BioAssay (NCATS).
Records with an inconclusive call do not appear. The source made the active and inactive calls. Unless noted, the rule behind the calls is not given here.

Columns and labels:
[1] = qHTS profiling of the MIPE4 collection as inhibitors of Plasmodium falciparum (3D7) proliferation (AID 743344);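 note: scaled between DMSO vehicle wells and 0.29 µM artemisinin as full inhibition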; settings: P. falciparum 3D7 in erythrocytes, SYBR Green DNA fluorescence, 72 h; at 28.5 µM unless noted
How it was run: (§1)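 Erythrocytes infected with P. falciparum (0.3% parasitemia, 2.5% hematocrit) incubated with compounds 72 h at 37 C, 5% CO2. Lysis with saponin/Triton buffer containing SYBR Green I, overnight at room temperature in the dark; DNA fluorescence (485/535 nm) normalised to 0.29 uM artemisinin and DMSO.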

[2] = qHTS profiling of the MIPE4 collection as inhibitors of Plasmodium falciparum (DD2) proliferation (AID 743345); settings: P. falciparum Dd2 in erythrocytes, SYBR Green DNA, 72 h; at 28.5 µM unless noted
How it was run: as §1

[3] = qHTS profiling of the MIPE4 collection as inhibitors of Plasmodium falciparum (DD2) proliferation (Rep 2) (AID 743346); settings: P. falciparum Dd2 in erythrocytes, SYBR Green DNA, 72 h; at 28.5 µM unless noted
How it was run: as §1

[4] = qHTS profiling of the MIPE4 collection as inhibitors of Plasmodium falciparum (HB3) proliferation (AID 743347);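 note: plate controls were DMSO vehicle wells for no effect and artemisinin wells for full effect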; settings: P. falciparum HB3 in erythrocytes, SYBR Green DNA, 72 h; at 28.5 µM unless noted
How it was run: as §1

[5] = High-throughput drug toxicity screening in the BPDCN cell line Gen2.2 (AID 1224824); settings: Gen2.2 BPDCN cells; at 45.8 µM (top of the series) unless noted;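 note: cells exposed to compounds for 48 h before reading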
How it was run: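 Gen2.2 cells (500/well) in phenol red-free RPMI with 10% FBS were exposed to compounds for 48 h at 37 °C, 5% CO2. Viability was read by CellTiter-Glo luminescence and normalized to DMSO (100%) and 9.2 uM bortezomib (0%).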

[6] = High-throughput drug toxicity screening in the BPDCN cell line Cal-1 (AID 1224825); settings: Cal-1 BPDCN cell viability, qHTS; at 45.8 µM (top of the series) unless noted
How it was run: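 Cal-1 cells, 500 per well in phenol-red-free RPMI with 10% FBS, exposed to compounds for 48 hours at 37C, 5% CO2. Viability read by CellTiter-Glo luminescence; percent activity normalized to DMSO (100%) and 9.2 uM bortezomib final (0%).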

[7] = qHTS assay for measurement of the activity of small molecule inhibitors on Zika virus induced Caspase-3 activity in human iPSC derived neural progenitor cells (hNPCs) (AID 1224857; active = well fitted curve in the direction sought with a large enough effect; an effect the other way counts as inactive or inconclusive; note: % of control where 0% means no effect; nearly all actives have a fitted effect of over 65% in size)
How it was run: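 Percent inhibition of virus-induced caspase-3/7 luminescence (Caspase-Glo), scaled between uninfected cells and Zika-infected cells. hNPCs received compound 1 hr before ZIKV at 2 FFU/cell, with 6 hours infection at 37 C.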

[8] = qHTS assay for measurement of the activity of small molecule inhibitors on Zika virus induced Caspase-3 activity in human astrocytoma cells (AID 1224859; active = well fitted curve in the direction sought with a large enough effect; an effect the other way counts as inactive or inconclusive;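 note: plate controls were ZIKV-infected untreated cells for no effect and uninfected cells for full effect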)
How it was run: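 Luminescent caspase-3/7 read-out (30 min reagent, room temperature) in human SNB-19 cells infected 6 h with ZIKV (2 FFU/cell) after 1 h compound pre-incubation; Data were normalised to uninfected and infected wells.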

[9] = qHTS Screen of the MIPE 4.0 Collection Against Ewings Sarcoma (EW8) (AID 1259255; active = well fitted curve in the direction sought with a large enough effect; an effect the other way counts as inactive or inconclusive;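 note: 100% = DMSO-treated cells and 0% = medium-only wells without cells; nearly all actives have a fitted effect of over 35% in size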)
How it was run: (§2)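 Log-phase cells in RPMI with 5% FBS attached for 4 h, then received compounds as a titration for 48 h at 37C, 5% CO2. Viability was read by CellTiter-Glo luminescence and normalized to DMSO and no-cell wells.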

[10] = qHTS Screen of the MIPE 4.0 Collection Against Ewings Sarcoma (TC32) (AID 1259256; active = well fitted curve in the direction sought with a large enough effect; an effect the other way counts as inactive or inconclusive; note: nearly all actives have a fitted effect of over 45% in size; note: potency is the fitted concentration of half-maximal effect)
How it was run: as §2

[11] = qHTS Screen of the MIPE 4.0 Collection Against Ewings Sarcoma (TC71) (AID 1259253; active = well fitted curve in the direction sought with a large enough effect; an effect the other way counts as inactive or inconclusive; note: nearly all actives have a fitted effect of over 40% in size; note: potency is the fitted concentration of half-maximal effect)
How it was run: as §2

[12] = qHTS profiling for inhibitors of Plasmodium falciparum (HB3) proliferation (AID 743324; active = well fitted curve in the direction sought with a large enough effect; an effect the other way counts as inactive or inconclusive;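 note: 100% = DMSO vehicle wells and 0% = artemisinin-treated control wells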); settings: Plasmodium falciparum HB3 blood-stage proliferation; at 28.7 µM (top of the series)
How it was run: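 P. falciparum HB3 grown in erythrocytes (0.3% parasitemia, 2.5% hematocrit final) with compound for 72 h at 37 C, 5% CO2. Parasite DNA detected by SYBR Green after saponin/triton lysis overnight; normalized to 0.29 uM artemisinin and DMSO.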

[13] = Identifying Small Molecule Inhibitors of Pancreatic Cancer Stem Cells (A278, Adherent) (AID 1259361; active = well fitted curve in the direction sought with a large enough effect; an effect the other way counts as inactive or inconclusive; note: nearly all actives have a fitted effect of over 35% in size)
How it was run: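 Spheroids grown 14 days in stem cell media on hydrogel-coated nonadherent plates; 2D lines seeded directly. Compounds added after 4 h attachment, 48 h at 37C, 5% CO2; CellTiter-Glo luminescence normalized to DMSO (no inhibition) and no-cell wells (full inhibition).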

SMILES	parasite growth, % of DMSO control [1]	parasite growth remaining, % of DMSO control (lower = more inhibition) [2]	parasite growth, % of control (lower = inhibition) [3]	growth, % of control [4]	cell viability, % of control (lower = more cytotoxic) [5]	viability (% of control) [6]	Potency [7]	Potency [8]	Potency [9]	Potency [10]	Potency [11]	remaining proliferation (% of control), lower = more inhibition [12]	IC50 (viability decrease) [13]
CCCCCCCCCCCC1=C(O)C(=O)C=C(O)C1=O	54.7%	63.9%	16.4%	27.2%	52.7%	15.1%	inactive	inactive	inactive	23.5 µM (active)	–	–	–
COc1ccc(Cc2ccc(NC(N)=O)cc2)cc1-c1cccc(Cl)c1	61.7%	89.9%	38.4%	69.6%	234%	91.3%	inactive	inactive	–	23.5 µM (active)	18.7 µM (active)	–	–
NC(=O)c1ccc2nc(-c3ccc(Oc4ccc(Cl)cc4)cc3)[nH]c2c1	–	76.9%	61.3%	–	59.5%	38%	inactive	inactive	–	–	0.526 µM (active)	–	–
O=C(Nc1c(Cl)cncc1Cl)c1ccc(OC(F)F)c(OCC2CC2)c1	109%	100%	67.9%	–	134%	105%	inactive	inactive	inactive	–	–	–	–
NC[C@@H]1O[C@@H](O[C@H]2[C@@H](O)[C@H](O[C@@H]3[C@@H](O)[C@@H](N)C[C@H](N)[C@H]3O[C@H]3O[C@H](CN)[C@@H](O)[C@@H](O)[C@H]3N)O[C@H]2CO)[C@H](N)[C@@H](O)[C@@H]1O	88%	92.7%	–	99.6%	134%	147%	inactive	inactive	inactive	–	inactive	–	–
CC(C)OC(=O)C(C)(C)Oc1ccc(C(=O)c2ccc(Cl)cc2)cc1	–	–	–	–	250%	–	–	–	–	–	–	–	–
CN1C[C@H]2c3ccccc3Oc3ccc(Cl)cc3[C@@H]2C1	–	–	–	–	54.1%	–	–	–	–	–	–	–	–
CCOC(=O)C1=C(N)Oc2ccc(Br)cc2C1C(C#N)C(=O)OCC (centres undefined)	91.3%	95.8%	93.2%	107%	3.23%	9.05%	inactive	inactive	–	37.2 µM (active)	23.5 µM (active)	–	–
CN(C)Cc1ccc(-c2nc3cccc4c3n2CCNC4=O)cc1	–	100%	73.5%	97%	15.8%	4.01%	inactive	inactive	–	–	18.7 µM (active)	94%	23.5 µM (active)
CC(C)C(C)C=CC(C)C1CCC2C3=CC=C4CC(O)CCC4(C)C3CCC21C (centres undefined)	–	102%	–	98%	136%	127%	inactive	inactive	inactive	inactive	–	–	–
CC(=O)OC1C(C)OC(Oc2c(-c3ccc(O)cc3)oc3cc(O)cc(O)c3c2=O)C(O)C1OC(C)=O (centres undefined)	11.3%	72.5%	32.5%	4.99%	5.65%	7.44%	inactive	inactive	inactive	inactive	–	–	–
